{"source": "PubChem BioAssay (NCATS)", "note": "Records with an inconclusive call do not appear. Active and inactive are the calls of the source. Calls follow the shape of the dose curve; as a rule, active = well fitted inhibition curve with a large enough effect; inconclusive = small, poorly fitted or top-dose-only effect; inactive = flat fitted curve, though single readings scatter."}
{"system": "CRL-7250", "test": "qHTS assay to identify novel small-molecules to repurpose for Merkel cell carcinoma treatment (AID 1296009); also: nearly all actives have a fitted effect of over 60% in size", "conditions": "MCC and control cell lines, CellTiter-Glo viability, 72 h; series mostly up to 92 µM; activity change, negative = cytotoxicity: at the top concentration", "method_in_brief": "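Cell viability measured by CellTiter-Glo following 72 hr compound treatment at 37 degree celsius, with NPC and MIPE libraries tested in 8- and 11-point concentration series.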"}
{"smiles": "C=C1CC[C@@H]2[C@](C)(CO[C@@H]3O[C@H](CO)[C@@H](O)[C@H](O)[C@H]3O)CCC[C@@]2(C)[C@@H]1CCC1=CCOC1=O", "outcome": "inactive [at 17.4 µM]"}
{"smiles": "CC(C)=CCCC1(C)Oc2cc3c(c4c2C2C(O4)C(C)(O)CCC21)CN(C(CCC(=O)O)C(=O)O)C3=O", "note": "(stereo unspecified)", "outcome": "inactive [at 17.4 µM]"}
{"smiles": "C=C1CCC2[C@@](C)(C=O)CCC[C@]2(C)[C@H]1CC/C(C)=C/CO", "note": "(stereo partly specified)", "outcome": "inactive"}
{"smiles": "O=C(O)/C=C/c1ccc(O[C@@H]2O[C@H](CO)[C@@H](O)[C@H](O)[C@H]2O)cc1", "outcome": "inactive"}
{"smiles": "C=CC/C=C\\C/C=C\\CCCCCCCc1cccc(O)c1C(=O)O", "outcome": "inactive"}
{"smiles": "COc1ccc(-c2ccc(-c3cn(C(=O)N4CCCCC4c4ccccc4)nn3)cc2)cc1", "note": "(stereo unspecified)", "outcome": "inactive"}
{"smiles": "CNc1cc2[nH]c(=O)n(-c3ccc(NC(=O)NS(=O)(=O)c4ccc(Cl)s4)cc3)c(=O)c2cc1F", "outcome": "inactive"}
{"smiles": "O=C(O[C@H]1[C@@H]2C[C@@H]3OC[C@@](O)([C@H]2[C@H](O[C@@H]2O[C@H](CO)[C@@H](O)[C@H](O)[C@H]2O)O3)[C@@H]1O)c1ccccc1", "outcome": "inactive [at 17.4 µM]"}
{"smiles": "COc1cc(O)c2c(c1)C1(OC2=O)C(C)=CC(=O)C1O", "note": "(stereo unspecified)", "outcome": "inactive"}
{"smiles": "CC1=CC(=O)CC(C)(C)C1(O)CCC(C)O", "note": "(stereo unspecified)", "outcome": "inactive"}
{"smiles": "CC1OC(O[C@H]2[C@@H](O)C[C@@]3(C)C([C@H](O)C[C@]4(C)C3CC=C3C5CC(C)(C)CC[C@]5(C(=O)OC5OC(CO)C(O)C(O)C5OC5OCC(OC6OCC(OC7OCC(O)C(O)C7O)C(O)C6O)C(OC6OCC(O)(CO)C6O)C5O)CC[C@]34C)[C@]2(C)CO)C(O)C(O)C1O", "note": "(stereo partly specified)", "outcome": "inactive [at 9.27 µM]"}
